# From PubChem BioAssay (NCI)
# About 79,000 compounds went through this panel and 15% of them were active in at least one assay; those are over-represented in the sample as a whole. A number with no mark means an inactive call. Calls of active or inactive are those of the source. No stated cut-off is given here; in the data, active means growth inhibition above about 70%; inactive means the rest.
# Experiments:
# [1] = NCI Yeast Anticancer Drug Screen. Data for the rad50 strain (AID 155);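 further: 0% = growth of vehicle-only cultures of the same strain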; settings: S. cerevisiae rad50 strain growth inhibition; at 50.0 µM; active compounds read high
# Method in brief: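 DNA repair mutant yeast, compound exposure, growth read-out; inhibition is taken relative to vehicle.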
# [2] = NCI Yeast Anticancer Drug Screen. Data for the mec2-1 strain (AID 157); settings: S. cerevisiae mec2-1 strain, at 50.0 µM, active compounds read high
# Method in brief: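 Vehicle-treated cultures served as reference for growth inhibition of compound-exposed mec2-1 yeast.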
# [3] = NCI Yeast Anticancer Drug Screen. Data for the sgs1 mgt1 strain (AID 161);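 further: 0% = growth of cultures given vehicle only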; settings: S. cerevisiae sgs1 mgt1 strain, at 50.0 µM, active compounds read high
# Method in brief: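 Read-out: growth inhibition vs vehicle controls. Cells: mutant yeast strain deficient in DNA damage repair.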
# [4] = NCI Yeast Anticancer Drug Screen. Data for the cln2 rad14 strain (AID 165);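 further: 0% = growth equal to vehicle treated cultures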; settings: S. cerevisiae cln2 rad14 strain, at 50.0 µM, active compounds read high
# Method in brief: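 Each compound was tested on cln2 rad14 yeast. Inhibition of growth was calculated against vehicle-exposed controls.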
# [5] = NCI Yeast Anticancer Drug Screen. Data for the bub3 strain (AID 167); settings: S. cerevisiae bub3 mutant strain, at 50.0 µM, active compounds read high
# Method in brief: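 In this screen, a yeast mutant lacking normal mitotic checkpoint function is challenged with compound. Relative growth versus vehicle gives the inhibition value.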
# [6] = NCI Yeast Anticancer Drug Screen. Data for the mlh1 rad18 strain (AID 175); settings: S. cerevisiae mlh1 rad18 strain growth inhibition; at 50.0 µM; active compounds read high
# Method in brief: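 Vehicle-treated cultures served as the reference for growth inhibition in a yeast strain carrying DNA damage repair alterations exposed to each compound.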
Compound,growth inhibition [1],growth inhibition [2],growth inhibition [3],growth inhibition [4],growth inhibition [5],growth inhibition [6]
CCN(CC)CC1CCCCN1 (configuration not stated),-10.1%,-15.7%,1.95%,29.6%,1.4%,2.55%
COc1ccc(Cc2nnc(SC)n2-c2ccc(F)cc2)cc1OC,8.7%,-8.25%,21%,6.15%,25.2%,16.6%
CCOC(=O)c1cnc2cc3c(cc2c1Nc1ccc2c(c1)OCO2)OCO3,12.4%,13.3%,6.85%,3.6%,0%,20%
Cc1nc(N)nc(C)c1Cl,-2.15%,3.4%,3.85%,5.2%,-5.9%,-1.85%
CCOC(=O)C1=NC(c2ccccc2)N(c2ccccc2)C1c1ccccc1 (configuration not stated),-9%,-8.5%,17.9%,-0.75%,10.3%,8.3%
CCCCCCCN1C(=O)C(O)(c2ccc(C3(O)C(=O)N(CCCCCCC)c4ccccc43)s2)c2ccccc21 (configuration not stated),9.35%,10.9%,4.9%,10.2%,9.7%,14.6%
CCC[CH2][Sn]([CH2]CCC)([O]C(=O)c1ccc(OC)c(OC)c1OC)[O][Sn]([CH2]CCC)([CH2]CCC)[O]C(=O)c1ccc(OC)c(OC)c1OC,85.7% (active),85% (active),86.3% (active),85.2% (active),87.2% (active),86.3% (active)
CC(C)OC(=O)C(=O)Nc1cccc(Cl)c1,-3.45%,-14.1%,-29.5%,-65.8%,-15.3%,-2.5%
CC(C)(C)c1cc(C(c2ccc3c(c2)OCO3)N2CCOCC2)c(O)c(C(C)(C)C)c1 (configuration not stated),12.3%,-12.3%,-2.05%,14.8%,13.1%,16.9%
O=C(O)C(Cc1ccccc1)NC(c1ccc(Cl)cc1)P(=O)(O)O (configuration not stated),14.3%,7.95%,-2.3%,12.8%,-4.8%,20.8%
CC1Cn2c(nnc2-c2ccccc2O)S1 (configuration not stated),-14.1%,0.6%,-3.25%,-2.95%,-15.3%,-12.6%
CC(Nc1cnccn1)Nc1cnccn1,-3.1%,-3.55%,-0.4%,-23.4%,-5.2%,1.05%
O=S1(=O)CC2C3CC(Oc4ccccc4)C(C3)C2C1 (configuration not stated),-9.85%,-6.35%,-4.2%,-20.9%,-26.6%,-6.5%
CC(=O)/C=C/C=C\C=C/N=C(c1ccccc1)c1ccccc1,-7.5%,-1.1%,-2.7%,3%,26.1%,-3.85%
COc1ccc(CCC(O)c2ccccc2)cc1 (configuration not stated),25.7%,20.4%,3.65%,16.1%,19.3%,16.1%
O=[N+]([O-])c1ccccc1S(=O)(=O)N1CCCc2cc(Cl)ccc21,-3%,4.15%,9.45%,-12%,20.6%,13.4%
Cc1cc(O)c([N+](=O)[O-])c(C)c1[N+](=O)[O-],2.2%,35.2%,3.5%,41.2%,39.3%,0.25%
Cc1ccc([N+](=O)[O-])cc1N=C=O,-38.5%,-43.9%,-31.1%,-34%,-32.8%,-56.3%
CCc1ccc(COC(=O)NC)nc1,38%,-0.75%,4%,-18%,-0.2%,19.6%
NCC(c1ccccc1)C1CCCCC1 (configuration not stated),13.2%,-2.35%,5.05%,-7.5%,-3.9%,15%
CCOC(=O)C(OCC1CC=CCC1)Sc1ccccc1 (configuration not stated),10.6%,-24.6%,-4.95%,-19.3%,-9.7%,-13.9%

Compound,growth inhibition [1],growth inhibition [2],growth inhibition [3],growth inhibition [4],growth inhibition [5],growth inhibition [6]
COc1cccc(C(=O)c2ccc(OC)cc2C(=O)O)c1,5.95%,-10.2%,-2.8%,-31.9%,4.3%,0.85%
COc1cc(C2CC(C)(N3CCCC3)Oc3cc4c(cc32)OCO4)cc(OC)c1OC (configuration not stated),1.2%,-1.6%,9.5%,-47.4%,-11.8%,5.95%
CC(=O)NCCCCCC(=O)N(C)C,-32.6%,-8.45%,-16.8%,-17.6%,-3.3%,-5.35%
CO/N=C\c1cc[n+](C)cc1,11.7%,24.6%,18.9%,30.7%,55%,19.2%
Nc1ccccc1C(F)(F)F,2.45%,5.65%,1.2%,4.1%,3.3%,8.25%
Cc1cccc(C)c1NC(=S)NC=C(C(N)=O)C(N)=O,-26.1%,-23.6%,12.7%,3.1%,-14.4%,10.6%
CC(C)(O)C12CC3CC(CC(C3)C1)C2,18.4%,-6.15%,8.35%,-38.2%,5.25%,0.2%
CCOC(=O)C(C)CC(C)C(=O)OCC (configuration not stated),20.6%,-26%,-19.3%,-2.85%,9.9%,2.5%
C[N+]1(CC(O)c2ccccc2)CCCC1 (configuration not stated),3.55%,13.3%,-0.25%,32.6%,6.3%,-10.8%
CCCc1cc(=O)oc2c3c(c4c(c12)OC(C)(C)C=C4)OC(C)[C@H](C)[C@@H]3O (some centres not stated),14.4%,11.4%,32%,8.85%,19.8%,26.1%
CC(=O)Cc1ccc(Cl)cc1[N+](=O)[O-],-14.8%,5.95%,-8.5%,-24.3%,-9.7%,1.9%
CN(C)CCN1N=Nc2cccc3cccc1c23,43.3%,18.2%,10.9%,19.2%,30.6%,39.4%
Nc1ccccc1NC(=O)C(F)(F)F,-2.45%,-5.4%,3.3%,-8.4%,-8.75%,1.15%
O=C(c1ccco1)C(O)c1ccccc1 (configuration not stated),1.3%,8.9%,-2.6%,-2.55%,-11.9%,5.95%
O=C1c2ccccc2C(=O)N1c1ccc(C(F)(F)F)cc1[N+](=O)[O-],-1.25%,16.2%,19.7%,-15.8%,14.5%,7.2%
CCN(C/C=C/CN(CC)C(=S)Nc1ccccc1)C(=S)Nc1ccccc1,29.6%,-7.85%,5.2%,18.8%,-1.1%,9.8%
O=S=Nc1ccc([N+](=O)[O-])cc1Cl,5.7%,-1.15%,-2.9%,-33.6%,10.7%,16.6%
N#Cc1nccc2ccccc12,12.2%,-13.3%,-13.1%,-29.1%,-1.4%,-13.4%
COC(=O)c1sc(N2CCCC2)nc1N,-4.95%,9.95%,6.4%,-1.3%,11.4%,-1.85%
CC(C)COc1ccc(O)cc1,8.95%,-3.55%,-16.5%,-43.5%,-11%,3.35%
O=C(NC(=O)c1ccccc1F)Nc1ccc(Cl)cc1,27.1%,37.3%,24.6%,56.8%,49.8%,43.1%
